# D3 ag: qHTS of D3 Dopamine Receptor Agonist: qHTS | D(3) dopamine receptor (Homo sapiens), P35462 | D3R DiscoveRx beta-arrestin cells, luminescence, 90 min | max activation, % | hit rate 0.58% among 410,000 | AID 652048, 2013; in the data active means max activation above about 30%; further: 0% is about no effect
#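 Cells at 1500/well, incubated overnight, then treated with pinned compounds (dopamine as control) for 90 min at 37 degrees C. DiscoveRx reagent added for 30 - 60 minutes at room temperature; luminescence read.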
# DRD3 antagonist: qHTS of D3 Dopamine Receptor Antagonist: qHTS; D3R cells, DiscoveRx beta-arrestin luminescence, antagonist mode; hits give low values; max response, negative = inhibition, %; hit rate 2.5% among 360,000; AID 652054, 2013; in the data active means max response below about -50%; inconclusive means no clear call, values can overlap the other calls; further: on the % scale 0 is the no-effect control and ±100 the full control effect
#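 Cells expressing the human receptor were seeded at 1500 cells/well, incubated overnight at 37 degrees C in 5% CO2, then exposed to library compounds with dopamine controls for 90 minutes at 37 degrees C before luminescent detection.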
# D1 antagonist: Antagonist of Human D 1 Dopamine Receptor: qHTS | HEK293 TREx D1 cells, calcium flux, dopamine EC80; hits give low values | activity change, negative = inhibition, % at 10 µM | D(1A) dopamine receptor (Homo sapiens), P21728 | hit rate 3.2% among 360,000 | AID 504652, 2011; in the data active means activity change below about -30%; further: on the % scale 0 is the no-effect control and ±100 the full control effect
# Target sequence (P21728 whole entry, looked up): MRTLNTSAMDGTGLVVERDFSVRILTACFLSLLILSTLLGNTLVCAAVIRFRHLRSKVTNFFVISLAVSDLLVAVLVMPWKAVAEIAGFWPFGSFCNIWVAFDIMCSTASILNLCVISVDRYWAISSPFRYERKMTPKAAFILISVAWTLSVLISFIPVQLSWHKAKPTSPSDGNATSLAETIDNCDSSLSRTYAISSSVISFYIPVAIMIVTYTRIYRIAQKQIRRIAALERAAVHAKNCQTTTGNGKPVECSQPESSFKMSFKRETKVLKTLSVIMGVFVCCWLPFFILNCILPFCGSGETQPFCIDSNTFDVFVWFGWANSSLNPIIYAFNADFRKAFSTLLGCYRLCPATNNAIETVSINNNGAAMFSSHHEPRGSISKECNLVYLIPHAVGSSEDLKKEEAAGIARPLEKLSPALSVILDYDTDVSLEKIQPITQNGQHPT
#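 After overnight tetracycline induction at 30 C, force-coupled D1 HEK293 cells took up a no-wash calcium dye at room temperature. Compounds were added and monitored 180 s, and the response to EC80 dopamine was then recorded.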
# D1 agonist: Allosteric Agonists of the Human D1 Dopamine Receptor: qHTS. D(1A) dopamine receptor (Homo sapiens), P21728. activation, % at 2 µM. AID 504660, 2011. HEK293 T-REx D1 cells, calcium flux, agonist mode. hit rate 1% among 360,000; in the data active means activation above about 30%; further: 0% is about no effect
#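 Agonism was scored from calcium flux recorded over 180 s (1 read/s) after pintool compound addition, following a 10-cycle baseline. Cells were inducible force-coupled HEK293 TREx D1, plated overnight at 30 C and loaded with no-wash calcium dye.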
# D1 potentiator: Potentiators of Human D1 Dopamine Receptor: qHTS; D(1A) dopamine receptor (Homo sapiens), P21728; HEK293 TREx D1 cells, calcium flux, dopamine EC20 potentiation; potentiation, % at 10 µM; hit rate 0.036% among 360,000; AID 504651, 2011; in the data active means potentiation above about 30%; further: 0% is about no effect
# Starred values were filed as active, the others as inactive; ? = inconclusive; . = no result shown. The list is not random: actives were taken first. Their share in the collection is about 6.1%.
SMILES,D3 ag,DRD3 antagonist,D1 antagonist,D1 agonist,D1 potentiator
CCOc1ccccc1NC(=O)Cn1c(=O)n(Cc2ccccc2)c(=O)c2c(C)c(C)sc21,-10,.,3,2,1
CCOCCCNC(=S)N(Cc1ccco1)Cc1cc2cc3c(cc2[nH]c1=O)OCCO3,10,6,0,0,-3
FC(F)(F)c1cccc(N2CCN(Cc3cccnc3)CC2)c1,-9,-74*,2,2,0
CCN(c1ccccc1)S(=O)(=O)c1nnc(NC(=O)C(C)Oc2ccccc2)s1 (configuration not stated),6,.,12,1,4
CN(C)CCNS(=O)(=O)c1ccc(N2CCc3ccccc32)c([N+](=O)[O-])c1,-21,-20,-3,64*,-5
Oc1ccc(/C=N/Nc2nn3cnnc3c3ccccc23)cc1,2,1,-51*,0,-1
CCOC(=O)c1[nH]ncc1CN1CCCC(C(=O)c2ccc(OC)c(OC)c2)C1 (configuration not stated),0,-4,-1,2,0
N#CN1CCC(NC(=O)c2cccc(F)c2)CC1,.,.,8,2,-3
COc1ccc(OC)c(NS(=O)(=O)c2ccc3c(c2)CCCN3C(=O)C2CCC2)c1,-5,.,-6,2,-4
COc1ccc(Cl)cc1NC(=O)CSc1cn(CC(=O)N2CCCCCC2)c2ccccc12,-2,.,-2,3,-3
CCCCC/C=C\CCC(=O)N[C@H]1[C@H](Oc2c3cc4cc2Oc2ccc(cc2Cl)[C@@H](O[C@@H]2O[C@H](CO)[C@@H](O)[C@H](O)[C@H]2NC(C)=O)[C@@H]2NC(=O)[C@H](NC(=O)[C@@H]4NC(=O)[C@H]4NC(=O)[C@@H](Cc5ccc(c(Cl)c5)O3)NC(=O)[C@H](N)c3ccc(O)c(c3)Oc3cc(O)cc4c3)c3ccc(O)c(c3)-c3c(O[C@H]4O[C@H](CO)[C@@H](O)[C@H](O)[C@@H]4O)cc(O)cc3[C@@H](C(=O)O)NC2=O)O[C@H](CO)[C@@H](O)[C@@H]1O,-17,.,.,.,.
COc1ccc(C)cc1NC(=O)C1CCN(S(=O)(=O)c2c(C)noc2C)CC1,40*,3,4,0,-1
Cc1cccc(/C=C2\Oc3cc(OS(C)(=O)=O)ccc3C2=O)c1,3,-26,-13,4,-12
Oc1c(Br)cc(Br)cc1C=Nc1cccc2ncccc12,-14,-27,.,.,.
COC(=O)c1ccccc1NC(=O)CSc1nccn1C,9,5,-1,-1,-2
CC(C)CNC(=O)Nc1cc(C(=O)NCc2ccc(C(C)C)cc2)ccc1N1CCCC1,-7,.,-4,1,0
N#Cc1c(C(F)(F)F)cc(-c2ccco2)nc1SCc1ccccn1,-3,-9,-24,31*,-8
CC[C@@H]1/C=C(\C)C[C@H](C)C[C@H](OC)[C@H]2O[C@@](O)(C(=O)C(=O)N3CCCC[C@H]3C(=O)O[C@H](/C(C)=C/[C@@H]3CC[C@@H](Cl)[C@H](OC)C3)[C@H](C)[C@@H](O)CC1=O)[C@H](C)C[C@@H]2OC,-3,.,.,.,.
O=C(NCCN1CCC(n2c(=O)[nH]c3ccccc32)CC1)c1ccccc1Cl,-12,-100*,.,.,.
Cc1occc1C(=O)N(C)CC1CCCN(CCc2ccccc2F)C1 (configuration not stated),-13,-28,-32*,3,-5
Cc1ccc(-c2cn3c(n2)sc2cc(C(=O)NCCCc4ccccc4)ccc23)c(C)c1,-1,.,5,1,-3
Cc1ccc(C)c(Nc2nc(-c3cccnc3)cs2)c1,5,16,-39*,2,-7
CN1CCN(C(=O)C23CC4CC(C)(CC(C)(C4)C2)C3)CC1,-21,-71*,1,3,-4
CCOC(=O)c1cc(OC(=O)c2cccc(Cl)c2)n(-c2ccccc2)n1,-5,.,15,4,2
O=c1cc(-c2ccccc2)nc(SCc2ccccc2)[nH]1,9,-55*,14,1,6
SMILES,D3 ag,DRD3 antagonist,D1 antagonist,D1 agonist,D1 potentiator
Cc1cc(N)n2nc(-c3ccccc3)cc2n1,-12,-6,-41*,1,-8
COc1ccc(NC(=O)c2cc(-c3ccccc3Cl)on2)cc1OC,15,3,1,9,4
O=C(Nc1ccc2ccccc2c1)c1ccccc1O,-6,-2,-34*,22,-3
O=C(c1ccc2ccccc2c1)C1CCCN(S(=O)(=O)c2cccnc2)C1 (configuration not stated),5,11,-53*,10,-8
CC(C)Oc1ccccc1OCCCCn1cnc2ccccc2c1=O,1,15,-8,1,10
CCCOc1ccc(-c2cccc(NS(=O)(=O)c3cccs3)c2)nn1,5,.,5,0,1
Cc1cccc(C)c1OCC(=O)NCc1nnc(SCC(=O)NC2CCCCC2)n1C,-7,-72*,2,3,4
O=C(NCCN1CCC(n2c(=O)[nH]c3ccccc32)CC1)c1cccnc1,-11,-17,.,.,.
N#C/C(=C\c1cc(Cl)c(OCc2ccc(Cl)cc2)c(Cl)c1)C(N)=O,.,.,-43*,7,-14
CS/C(=C\[N+](=O)[O-])Nc1ccc(Cl)cc1,-16,-84*,11,1,-4
CCN(CC)S(=O)(=O)c1ccc(Cl)c(NC(=S)NC(=O)C2CCCC2)c1,-17,?,-17,32*,.
COc1ccc(NC(=O)Cn2c(=O)nc(-c3ccccc3)c3ccccc32)cc1OC,6,.,-17,-1,0
COc1ccccc1CCNC(=O)Cn1ccc2cc(S(=O)(=O)N3CCCCC3)ccc21,1,.,-9,5,0
CNC1=C(N(C(C)=O)c2ccc(Br)cc2)C(=O)c2ccccc2C1=O,-2,-23,-13,0,2
CCOc1ccc(C(=O)CC(NCc2cccs2)C(=O)O)cc1 (configuration not stated),-6,?,-30*,3,-1
CCOC(=O)c1cnn(CCOC(=O)C2CC2)c1NC(=O)C1CC1,8,-99*,-17,3,0
COC(=O)c1ccc2c(c1)N(CC(=O)Nc1cccc(Cl)c1C)C(=O)c1ccccc1S2,1,.,12,11,-1
CCCCCC[C@@H](CCC)C(=O)O,2,.,.,.,.
O=C(NCc1cccnc1)c1ccc(COc2ccc(Cl)cc2)cc1,4,34,-32*,14,-6
COc1ccccc1/C=C/C(=O)/C=C/c1ccccc1O,-5,-27,-34*,4,-5
Cn1c(NCCc2ccccc2)cc(=O)n(C)c1=O,3,16,12,1,0

# Screens as filed in PubChem.
